Compound activity: PubChem BioAssay, National Center for Advancing Translational Sciences (NCATS)
SARS PLP yeast: inhibitors of SARS-CoV papain-like protease in yeast. S. cerevisiae expressing SARS-CoV PLpro, growth rescue. Potency, µM (titrated, usually from 32.9 µM), most hits filed as activators. hit rate 0.19% among 330,000. AID 485353; calls by dose curve; also: nearly all actives have a fitted effect of over 55% in size
AMA1-RON2 inh: inhibitors of Plasmodium falciparum AMA1-RON2 interaction. hit rate 0.2% among 360,000. Potency, µM (doses to about 58.2 µM), most hits filed as inhibitors. AlphaScreen AMA1-biotinylated RON2 peptide binding; also: nearly all actives have a fitted effect of over 45% in size
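AMA1 (3D7) with his tag at 25 nM final met compounds first, then biotinylated RON2 peptide at 25 nM; detection used donor plus acceptor beads, 10 µg/mL apiece, read by AlphaScreen after 30 min at room temperature.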
Pf growth 96h: P. falciparum growth inhibition at 96 hours; P. falciparum luciferase reporter growth, 96 h; Potency, µM (series often up to 28.7 µM), most hits filed as inhibitors; hit rate 6.9% among 320,000
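96 h incubation, 37 C, 5% CO2, of luciferase-reporter P. falciparum-infected RBCs (2% hematocrit, 0.05% parasitemia final) with test compounds; endpoint luminescence.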
Pf growth 48h: P. falciparum growth inhibition at 48 hours (one generation); P. falciparum luciferase growth in erythrocytes, 48 h; Potency, µM (series often up to 28.7 µM), hits mostly inhibitors; hit rate 5.9% among 310,000; AID 504832
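Here the parasites carry a stable luciferase gene and grow inside erythrocytes in Albumax-based RPMI medium with compound for one erythrocytic cycle. Activity is scored as loss of luminescent signal.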
Hits are given with their value; [ ] = remark or other dose. Most compounds without a hit are left out; they make up all but 9.4% or so of the library. Unless noted, calls follow the shape of the dose curve; as a rule, active = well fitted curve in the direction sought with a large enough effect; inconclusive = small, poorly fitted or top-dose-only effect, or another doubt; inactive = no such curve, though single readings can be large; an effect the other way counts as inactive or inconclusive.

How did FC(F)(F)c1cccc(-n2cc(-c3ccccc3)[nH]c2=S)c1 do in these assays?
SARS PLP yeast: inactive; AMA1-RON2 inh: inactive; Pf growth 96h: inactive; Pf growth 48h: 12µM

Results for CCCCCc1ccc(OCCOCCn2c[n+](C)c3ccccc32)c(CCCCC)c1 ?
SARS PLP yeast: inactive; AMA1-RON2 inh: inactive; Pf growth 96h: inactive[1.15 µM]; Pf growth 48h: 2.9µM

What do the screens show for `COc1ccc(C(=O)Nc2cc(C)on2)cc1OC`?
SARS PLP yeast: inactive; AMA1-RON2 inh: inactive; Pf growth 96h: inactive; Pf growth 48h: inactive

What do the screens show for `Cc1cc(Cl)ccc1OCC(=O)Nc1ccccc1CO`?
SARS PLP yeast: inactive; AMA1-RON2 inh: inactive; Pf growth 96h: inactive; Pf growth 48h: 13.1µM

Results for CC(/C=C/c1ccc2c(c1)OCO2)=N/NC(=O)COc1ccc(C)cc1 ?
SARS PLP yeast: inactive; AMA1-RON2 inh: inactive; Pf growth 96h: inconclusive; Pf growth 48h: inactive

What do the screens show for `CC(NC(=O)C1CSC2(C)CCC(=O)N12)c1ccccc1Cl` (stereo unspecified)?
SARS PLP yeast: inactive; AMA1-RON2 inh: inactive; Pf growth 96h: inconclusive; Pf growth 48h: inactive

Results for CCc1nc2ccccc2c(C(=O)O)c1C ?
SARS PLP yeast: inactive; AMA1-RON2 inh: inactive; Pf growth 48h: inactive

How did CCCCCOc1ccc(C(=O)OC(C)C(=O)NCc2ccco2)cc1 (stereo unspecified) do in these assays?
SARS PLP yeast: inactive; AMA1-RON2 inh: inactive; Pf growth 96h: 13.1µM; Pf growth 48h: inconclusive

Results for CC(=O)OC[C@H]1O[C@@H](O/N=C/C[C@@H]2C=C[C@H](OC(C)=O)[C@@H](COC(C)=O)O2)[C@H](OC(C)=O)[C@@H](OC(C)=O)[C@@H]1OC(C)=O ?
SARS PLP yeast: inactive; Pf growth 96h: inconclusive; Pf growth 48h: inactive

Results for OCCC1CN(Cc2cc(F)ccc2F)CCN1CCCc1ccccc1 (stereo unspecified) ?
SARS PLP yeast: inactive; AMA1-RON2 inh: inactive; Pf growth 96h: 13µM; Pf growth 48h: inconclusive

What do the screens show for `O=C(O)/C=C\C(=O)Nc1ccc(OC(F)F)cc1`?
SARS PLP yeast: inactive; AMA1-RON2 inh: inactive; Pf growth 96h: inconclusive; Pf growth 48h: inactive

How did CC(C)N1CCN(Cc2cccs2)CC1CCO (stereo unspecified) do in these assays?
SARS PLP yeast: inactive; AMA1-RON2 inh: inactive; Pf growth 96h: inconclusive; Pf growth 48h: inactive

What do the screens show for `O=C(O)C(c1ccccc1)N1C(=O)c2cccc3cccc(c23)C1=O` (stereo unspecified)?
SARS PLP yeast: inactive; AMA1-RON2 inh: inactive; Pf growth 96h: 1.5µM; Pf growth 48h: inactive

How did CC(C)(C)NC(=O)NC(=O)COC(=O)Cn1cnc2ccccc2c1=O do in these assays?
SARS PLP yeast: inactive; AMA1-RON2 inh: inactive; Pf growth 96h: inactive; Pf growth 48h: 12µM

What do the screens show for `O=C(c1cc(-c2ccc(O)cc2)on1)N1CCc2ccccc2C1`?
SARS PLP yeast: inactive; AMA1-RON2 inh: inactive; Pf growth 96h: 0.37µM

How did CC(=O)c1ccc(N2CCN(C(=S)NCc3ccco3)CC2)cc1 do in these assays?
SARS PLP yeast: inactive; AMA1-RON2 inh: inactive; Pf growth 96h: 13µM; Pf growth 48h: inactive

What do the screens show for `COc1cccc(CN(CC(=O)NCc2ccc(F)cc2)C(=O)c2ccco2)c1`?
SARS PLP yeast: inactive; AMA1-RON2 inh: inactive; Pf growth 96h: inactive; Pf growth 48h: inactive

What do the screens show for `COC(=O)C1=C(C)OC(N)=C(C#N)C1c1cccnc1` (stereo unspecified)?
SARS PLP yeast: inactive; AMA1-RON2 inh: inactive; Pf growth 48h: inactive

What do the screens show for `CC(c1nnnn1C1CCCCC1)N(Cc1ccccc1)Cc1cccnc1` (stereo unspecified)?
SARS PLP yeast: inactive; AMA1-RON2 inh: inactive; Pf growth 96h: inactive; Pf growth 48h: 10.4µM

What do the screens show for `CC(NC(=S)Nc1c(Cl)cccc1OC(F)F)C(C)(C)C` (stereo unspecified)?
SARS PLP yeast: inconclusive; AMA1-RON2 inh: inactive; Pf growth 96h: inactive; Pf growth 48h: inactive

What do the screens show for `Cc1cc(C(=O)NCc2ccccc2)no1`?
SARS PLP yeast: inactive; AMA1-RON2 inh: inactive; Pf growth 96h: inactive; Pf growth 48h: inactive

How did O=C(CSc1nnc2ccc(-c3cccnc3)nn12)Nc1cccc(F)c1 do in these assays?
AMA1-RON2 inh: inactive; Pf growth 96h: inconclusive; Pf growth 48h: inconclusive

Results for CC(C)(C)C(=O)N1CCN(c2ccc([N+](=O)[O-])c(-n3nc(-c4ccccc4)c4ccccc4c3=O)c2)CC1 ?
SARS PLP yeast: inactive; AMA1-RON2 inh: inactive; Pf growth 96h: 9.3µM; Pf growth 48h: 5.2µM

Results for CCOC(=O)c1c(CSc2nc(C)cc(C)c2C#N)n(C)c2cc(Br)c(OC(C)=O)cc12 ?
SARS PLP yeast: inactive; AMA1-RON2 inh: inactive; Pf growth 96h: inconclusive; Pf growth 48h: inconclusive

What do the screens show for `COc1cc(CNCCc2ccccc2F)ccc1OCC(=O)N1CCCCC1`?
SARS PLP yeast: inactive; AMA1-RON2 inh: inactive; Pf growth 96h: 13µM; Pf growth 48h: inactive

How did CCCN(CCC)CCCNC(=O)c1cn(-c2ccc(OC)cc2)c(=O)c2ccccc12 do in these assays?
SARS PLP yeast: inactive; AMA1-RON2 inh: inactive; Pf growth 96h: inactive; Pf growth 48h: inactive

What do the screens show for `CS(=O)(=O)Nc1ccc(C2=NN(C(=O)c3ccco3)C(c3cccc(F)c3)C2)cc1` (stereo unspecified)?
SARS PLP yeast: inactive; AMA1-RON2 inh: inactive; Pf growth 96h: inconclusive; Pf growth 48h: 13µM

What do the screens show for `CCc1sc(C(=O)NNC(=O)c2cncc(Br)c2)cc1C`?
SARS PLP yeast: inactive; AMA1-RON2 inh: inactive

How did CCOC(=O)C1=C(C)N=c2s/c(=C\c3ccc(OC(C)=O)c(OCC)c3)c(=O)n2C1/C=C/c1ccccc1 (stereo unspecified) do in these assays?
SARS PLP yeast: inactive; AMA1-RON2 inh: inactive; Pf growth 96h: inactive; Pf growth 48h: 10µM

What do the screens show for `CCN(C(=O)c1ccc(NC(=O)c2ccco2)cc1)c1ccccc1`?
SARS PLP yeast: inactive; AMA1-RON2 inh: inactive; Pf growth 96h: 9.28µM; Pf growth 48h: inconclusive

Results for O=C(c1ccc(F)cc1)C1CCN(Cc2ccc(F)cc2)CC1 ?
SARS PLP yeast: inactive; AMA1-RON2 inh: inactive; Pf growth 96h: inactive; Pf growth 48h: inactive

How did C[C@H]1C(=O)N(c2ccccc2)[C@@H]1c1ccccc1 do in these assays?
SARS PLP yeast: inactive; AMA1-RON2 inh: inactive

How did CCCOc1c(Br)cc(C2C3=C(CCCC3=O)N(C)C3=C2C(=O)CCC3)cc1OC do in these assays?
SARS PLP yeast: inactive; AMA1-RON2 inh: inactive; Pf growth 96h: inactive; Pf growth 48h: 9.28µM

How did CC(C)NC(=O)CSc1nc2ccccc2n1CC(=O)N1CCc2ccccc21 do in these assays?
SARS PLP yeast: inactive; AMA1-RON2 inh: inactive; Pf growth 96h: 13µM; Pf growth 48h: inconclusive

Results for CCc1nn(C(CC)C(=O)NCCCN2CC(C)CC(C)C2)c(=O)c2cc3oc(C)cc3n12 (stereo unspecified) ?
SARS PLP yeast: inactive; AMA1-RON2 inh: inactive; Pf growth 96h: 0.185µM; Pf growth 48h: inconclusive
